From PubChem BioAssay (Tox21)
Results filed as inconclusive are left out. A call without a number means that no potency is given here. Activity calls are given as the source filed them. The call rests on the fitted dose curve.

experiment: qHTS assay for small molecule disruptors of the mitochondrial membrane potential - cell viability (AID 720634); settings: HepG2 viability, ATP luminescence (CellTiter-Glo), 1 h; series mostly up to 83.2 µM; further: nearly all actives have a fitted effect of over 20% in size
Excerpt: U.S. Tox21 Program National Center for Advancing Translational Sciences [NCATS] NIH Chemical Genomics Center [NCGC] U.S. Environmental Protection Agency [EPA] National Institutes of Environmental Health Sciences [NIEHS] National Toxicology Program [NTP] U.S. Food and Drug Administration [FDA] Tox21 Assay Overview: Mitochondrial membrane potential (MMP), one of the parameters for mitochondrial function, is generated by mitochondrial electron transport chain that creates an electrochemical gradient by a series of redox reactions. This gradient drives the synthesis of ATP, a crucial molecule for various cellular processes. Measuring MMP in living cells is commonly used to assess the effect of chemicals on mitochondrial function; decreases in MMP can be detected using lipophilic cationic fluorescent dyes. […] The dye accumulates in the mitochondria of healthy cells as aggregates, with red fluorescence. The mitochondrial potential decreases and the dye could not accumulate in the mitochondria and remains in the cytoplasm in monomers, with green fluorescence. In addition to the mitochondrial potential assay, these cells were also used to test the cytotoxicity by determining the cell viability in the culture based on the quantitation of ATP present. The cytotoxicity was measured in the same assay well of MMP assay.
Tox21 Assay Protocol Summary: 2,000 HepG2 cells in 5 uL/well were dispensed into black, clear-bottom 1536-well plates using a Multidrop Combi (Thermo Scientific) dispenser. The assay plates were incubated for an overnight at 37 C to allow cells to attach to the wells, followed by the transfer of 23 nL compound or DMSO vehicle by a pin tool (Kalypsys). The plates were incubated for 1 hr at 37 C and 5% CO2, followed by the addition of 5 uL of 2X m-MPI dye into each well using Flying Reagent Dispenser (Aurora Discovery) and then CellTiter-Glo reagent was added at 4 uL/well and incubated 30 min at room temperature. Then luminescence intensity was quantified on a ViewLux CCD-based plate reader.
Potency means the concentration at half of the fitted maximal effect.

Row | SMILES | Potency
1 | NNc1ccc(C(=O)O)cc1 | inactive
2 | CNCCCC12CCC(c3ccccc31)c1ccccc12 | inactive
3 | COC(=O)CCC(=O)OC | inactive
4 | Oc1ccc(O)cc1 | inactive
5 | CCCCC(CC)COP(=O)(OCC(CC)CCCC)OCC(CC)CCCC (stereo not given) | inactive
6 | Cc1cccc(N(C)C(=S)Oc2ccc3ccccc3c2)c1 | 17.2 µM (active)
7 | OC1CCCCCCCCCCC1 | inactive
8 | c1ccc2c(c1)c1cccc3ccc4cccc2c4c31 | inactive
9 | CCCC(=O)O | inactive
10 | O=C(OCc1ccccc1)c1ccccc1O | inactive
11 | Cc1c(OCC(F)(F)F)ccnc1CS(=O)c1nc2ccccc2[nH]1 (stereo not given) | inactive
12 | COc1c(Cl)c(Cl)c(Cl)c(Cl)c1Cl | inactive
13 | O=P(O)(O)O | inactive
14 | Cc1ccc(C)c(O)c1C | inactive
15 | C[Si](C)(C)O[Si](C)(C)C | inactive
16 | CN(C)c1nc(N(C)C)nc(N(C)C)n1 | inactive
17 | Cc1ncc[nH]1 | inactive
18 | Nc1ccc(Nc2ccccc2)cc1 | inactive
19 | COC(=O)Nc1nc2ccc(S(=O)c3ccccc3)cc2[nH]1 (stereo not given) | inactive
20 | O=C(c1ccccc1)c1ccccc1O | inactive

Row | SMILES | Potency
21 | COc1ccc(OC)c(C(O)CNC(=O)CN)c1 (stereo not given) | inactive
22 | CN(C)C(=N)N=C(N)N | inactive
23 | CCCCCCCCCCCO | inactive
24 | CCC(C)CO (stereo not given) | inactive
25 | Cc1c(C(N)=O)cc([N+](=O)[O-])cc1[N+](=O)[O-] | inactive
26 | Clc1nc(Cl)c(Cl)c(Cl)c1Cl | inactive
27 | O=Cc1ccccc1O | inactive
28 | OC(CCl)CCl | inactive
29 | NC=O | inactive
30 | Cc1[nH]c(=O)c(C#N)cc1-c1ccncc1 | inactive
31 | CCCCC/C=C/C=C/C=O | inactive
32 | O=C(/C=C/C=C/c1ccc2c(c1)OCO2)N1CCCCC1 | inactive
33 | CCC(C)(O)CCCC(C)C (stereo not given) | inactive
34 | c1ccc2c(c1)Oc1ccccc1S2 | inactive
35 | Cn1cnc([N+](=O)[O-])c1Sc1ncnc2nc[nH]c12 | inactive
36 | CC(CCC(=O)O)(c1ccc(O)cc1)c1ccc(O)cc1 | inactive
37 | S=C(NC1CCCCC1)NC1CCCCC1 | inactive
38 | C[C@]12CC[C@H]3[C@@H](CCC4=CC(=O)CC[C@@]43C)[C@@H]1CC[C@@H]2C(=O)CO | inactive
39 | O=c1oc(=O)c2cc3c(=O)oc(=O)c3cc12 | inactive
40 | Cc1cccc(C(=O)O)c1 | inactive
